# Assay outcomes from PubChem BioAssay.
# Hits are enriched below; roughly 10% of the tested compounds scored in any of these assays.
# HPGD block – HPGD (human) dehydrogenase inhibition. P15428. purified HPGD, NADH fluorescence kinetic, PGE2 substrate. Potency, µM, for inactives: top-dose activity change, negative = inhibition, actives largely listed as inhibitors. 4.3% of 150,000 active; note: potency is the fitted concentration of half-maximal effect
#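 20 nM HPGD preincubated 15 min at room temperature with compound in 50 mM Tris-HCl pH 8, 0.01% Tween 20. Started with 1 mM NAD+ and 30 uM prostaglandin E2; NADH fluorescence (360/450 nm) read 5 times over 30-s intervals, last minus first.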
# PNC assembly inh – blocks assembly of the perinucleolar compartment; PC3M PTB-GFP, PNC prevalence imaging, 16 h; active compounds read low; activity change (PNC), negative = inhibition, % at 10 µM; AID 2417; 3.1% of 140,000 active;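 active = readout at or below -70, meaning at least 70% loss of cells showing the perinucleolar compartment, a nuclear body marking cancer cells; inconclusive = readout between -30 and a set limit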;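 note: plate controls were DMSO wells for no effect and camptothecin positive control wells for full effect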
#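 Read-out is percentage of cells bearing a perinucleolar compartment, from automated 20x imaging of fixed, Hoechst-stained PC3M PTB-GFP cells. Cells were seeded 4 h, then exposed 16 h to compound (23 nl of library stock) in duplicate plates.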
# 12-hLO inh – inhibitors of human 12-lipoxygenase (ALOX12). P18054. purified 12-hLO, xylenol orange hydroperoxide absorbance. Potency, µM (titrated, usually from 57.1 µM), without a hit: at the top dose activity change, negative = inhibition, actives largely listed as inhibitors. 0.12% of 150,000 active. AID 1452; active = well fitted inhibition curve with a large enough effect; inconclusive = small, poorly fitted or top-dose-only effect; note: potency is the fitted concentration of half-maximal effect; nearly all actives have a fitted effect of over 55% in size
# Target sequence (P18054 whole entry, looked up): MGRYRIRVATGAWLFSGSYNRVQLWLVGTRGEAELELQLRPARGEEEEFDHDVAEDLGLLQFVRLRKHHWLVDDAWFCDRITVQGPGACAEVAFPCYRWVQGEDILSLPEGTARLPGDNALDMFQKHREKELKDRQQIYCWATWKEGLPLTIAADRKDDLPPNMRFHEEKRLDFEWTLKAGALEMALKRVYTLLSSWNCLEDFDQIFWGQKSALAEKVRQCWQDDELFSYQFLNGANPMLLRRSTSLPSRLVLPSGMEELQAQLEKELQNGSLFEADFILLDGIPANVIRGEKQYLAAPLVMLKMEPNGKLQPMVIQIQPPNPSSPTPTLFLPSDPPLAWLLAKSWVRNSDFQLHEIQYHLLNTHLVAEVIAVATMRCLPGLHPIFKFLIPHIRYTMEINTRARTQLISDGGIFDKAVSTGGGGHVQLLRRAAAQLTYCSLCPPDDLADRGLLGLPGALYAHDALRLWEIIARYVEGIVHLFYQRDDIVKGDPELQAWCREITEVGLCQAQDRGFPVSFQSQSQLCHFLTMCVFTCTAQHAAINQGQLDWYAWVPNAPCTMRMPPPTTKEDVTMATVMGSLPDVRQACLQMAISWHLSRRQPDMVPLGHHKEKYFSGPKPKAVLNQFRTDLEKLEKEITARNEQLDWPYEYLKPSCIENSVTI
#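 Hydroperoxide formation by human 12-lipoxygenase from 40 uM arachidonic acid was followed colorimetrically via ferric-xylenol orange complex, using the 573/405 nm absorbance ratio. Enzyme concentration was 150 nM, with 30 min reaction at room temperature.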
# ALDH1A1 block – inhibitors of human aldehyde dehydrogenase 1A1 | P00352 | Purified ALDH1A1, NADH fluorescence, propionaldehyde substrate | Potency, µM (series often up to 75.3 µM), for the others: at the highest dose activity, negative = inhibition, usual class: inhibitors | 7.3% of 220,000 active | AID 1030;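 note: potency is the fitted concentration of half-maximal effect; plate controls were no enzyme wells and a reference inhibitor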
# LMNA splice mod – LMNA splicing modulation. HeLa LMNA splicing GFP/RFP minigene ratio, 48 h. Potency, µM (doses to about 46.1 µM), without a hit: top-dose ratio change, negative = inhibition, usual class: inhibitors. 0.01% of 200,000 active. AID 1487; active = well fitted inhibition curve with a large enough effect in the signal ratio, with a control signal flat, not every such curve was filed as active; inconclusive = small, poorly fitted or top-dose-only effect, or effect the other way, or a change in a side signal; the % refers to the signal ratio; note: potency is the fitted concentration of half-maximal effect
#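 Read-out is the ratio of GFP to DsRed2 object intensity, acquired by 488 nm laser-scanning cytometry on HeLa lamin A-EGFP minigene reporter cells. Compound incubation 48 hrs at 37 °C in Opti-MEM with 2% FBS; DMSO 0.5% final.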
# * = called active by the depositor; ? = inconclusive; nt = no result shown; [ ] = remark or other dose. Unless noted, calls come from the whole dose curve; as a rule, active = well fitted inhibition curve with a large enough effect (not every such curve was filed as active); inconclusive = small, poorly fitted or top-dose-only effect, or another doubt; inactive = no such curve, though single readings can be large or run the other way. Unless noted, % is set by controls: 0 for no effect and ±100 for the full control effect.
SMILES,HPGD block,PNC assembly inh,12-hLO inh,ALDH1A1 block,LMNA splice mod
CCOC(=O)c1cnc2ccccc2c1Nc1cccc(OC)c1,nt,nt,nt,nt,-12.1%[46 µM]
COC(=O)c1c(N)n(-c2ccc(N3CCOCC3)cc2)c2nc3ccccc3nc12,-25.8%,14.5,-11.1%,17.8µM*,-15.9%
COc1ccc(Cl)cc1C(=O)NNC(=S)NC(=O)c1cc(-c2ccccc2)nc2ccccc12,?,52.9,3.0%,31.6µM*,-18.2%
C/C(=N\NC(=O)Cc1csc(N2CCOCC2)n1)c1ccccc1,-10.1%,-7.5,2.1%,1.4%,-11.2%
Cn1ccnc1Sc1ccccc1[N+](=O)[O-],nt,nt,nt,-4.6%,nt
c1ccc2c(c1)CCC[C@@H]2C1=NCCN1,-5.3%,nt,0.6%[25.6 µM],19.4%[20.9 µM],-13.1%
COc1ccccc1NC(=O)C1=C(C)Nc2nc(SCC(=O)c3ccc(C)cc3)nn2C1c1ccc(F)cc1 (configuration not stated),nt,nt,nt,nt,14.2%[46 µM]
c1coc(-c2nc(-c3ccco3)c(-c3ccco3)nc2-c2ccco2)c1,?,-23.2,?,?,?
Cc1ccc(NC(=O)c2ccccc2-c2ccccc2C(=O)O)cc1,-8.4%,?,-1.8%,7.7%,-8.8%
CC(=O)Nc1ccc(C(=O)CSc2nnnn2C2CCCC2)cc1,nt,nt,nt,15.8µM*,nt
CC1CCN(C(=O)c2ccc(-n3cnnn3)cc2)CC1,17.8µM*,0.8,-3.1%,?,-13.6%
C[C@@H]1CC[C@H]2[C@H](C)[C@H]3CC[C@H]4C5[C@@H](O)CC6=CC(=O)CC[C@]6(C)[C@H]5C[C@H]4C3C(=O)N2C1 (some centres not stated),-1.9%,nt,nt,17.4%,nt
Cc1cc(=O)c2c(O)c3c(O)cc(O)c4c5c(O)cc(O)c6c(O)c7c(=O)cc(C)c8c1c2c(c34)c(c65)c78,8.91µM*,nt,?,-5.1%,nt
O=C(NCc1ccco1)c1ccc(CNc2c(N3CCCCC3)c(=O)c2=O)cc1,14.1µM*,34.5,-2.1%,8.5%,-3.9%
COc1ccc(C)cc1S(=O)(=O)NCC(c1cccs1)S(=O)(=O)c1ccc(C)cc1 (configuration not stated),nt,nt,nt,nt,-10.4%[46 µM]
Cc1[nH]c2c(Cl)cccc2c1CCNC(=O)C1CCCCC1C(=O)OCC(F)(F)F (configuration not stated),-3.9%,-119.3*,-4.0%,?,-12.6%
COC(=O)c1ccc(OCC(=O)c2ccc(O)cc2O)cc1,-14.0%,-26.6,0.9%,2.2%,?
Cc1ccc(S(=O)(=O)c2[nH]c(-c3ccccc3)nc2SC(C)C(=O)O)cc1 (configuration not stated),nt,nt,nt,nt,20.4%[46 µM]
NCC1OC(O[C@@H]2[C@H](O)[C@@H](OC3C(O)C(N)CC(N)C3OC3OC(CO)C(O)C(O)C3N)O[C@@H]2CO)C(N)C(O)C1O (some centres not stated),-9.5%,nt,nt,4.2%,-8.9%
CCOc1ccc2nc3sc(C(=O)N4CCN(C)CC4)c(N)c3cc2c1,14.1µM*,-0.8,-8.5%,-10.8%,-15.3%
CN1CCN(C(=O)c2ccc(-n3cccc3)cc2)CC1,14.1µM*,?,8.6%,3.8%,2.2%
Oc1ccc(Nc2nnc(-c3ccc(O)cc3)c3ccccc23)cc1,nt,nt,nt,4.8%,?
CCOC(=O)NC1(NCC(C)C)Oc2ccccc2O1,-6.0%,-22.6,-14.9%,?,4.9%
Cc1ccc(S(=O)(=O)N(C)CC(=O)OCc2nnc(-c3ccccc3)o2)cc1,25.1µM*,-6.9,3.1%,?,-0.5%
Clc1ccc(OCCCc2nc(-c3ccncc3)no2)c(Cl)c1,28.2µM*,3.6,-15.2%,-3.8%,13.9%
SMILES,HPGD block,PNC assembly inh,12-hLO inh,ALDH1A1 block,LMNA splice mod
COC(=O)c1cc(NC2(c3ccccc3)C(=O)c3ccccc3C2=O)cc(C(=O)OC)c1,nt,nt,nt,nt,11.1%[46 µM]
CCOC(=O)c1ccccc1NC(=O)c1cnc(N2CCOCC2)c2ccccc12,nt,nt,nt,nt,-20.3%[46 µM]
CCOc1ccc(NC(=O)CSc2nnc(-c3ccccc3Cl)n2Cc2ccco2)cc1,nt,7.5,-10.8%,14.1µM*,?
CCc1ccc(C(=O)/C=C/Nc2ccc(S(=O)(=O)Nc3onc(C)c3C)cc2)cc1,20µM*,6.1,-4.8%,?,8.7%
COc1ccc(OCC(=O)NC(=S)Nc2ccc3c4c(cccc24)CC3)cc1,?,-10.6,-1.8%,15.8µM*,-1.3%
Cc1ccc(C(=O)COC(=O)CN2C(=O)C3C4CCC(C4)C3C2=O)cc1[N+](=O)[O-] (configuration not stated),nt,44.6,-1.4%,20µM*,-11.8%
Cn1cc(S(=O)(=O)N2CCOCC2)cc1C(=O)Nc1ccc(Cl)c(C(F)(F)F)c1,nt,nt,nt,nt,15.1%[46 µM]
Cc1cc(C)nc(SCc2ccc(C(=O)NN=C3CCCC3)cc2)n1,nt,nt,nt,2.82µM*,nt
COCCn1cnnc1SCC(=O)Nc1cccc(S(=O)(=O)N2CCCCCC2)c1,-4.4%,-1.4,0.9%,?,?
Cc1cccc(CN2C(=O)c3ccccc3Sc3ccc(C(=O)NCCc4ccccc4)cc32)c1,nt,nt,nt,nt,-5.9%[46 µM]
Cn1c(=O)[nH]c(=O)c2c1nc(N1CCOCC1)n2CCCSc1ncccn1,-9.8%,-113.7*,-4.3%,1.2%,8.5%
Cc1sc2ncnc(SCC(=O)N3CCCC3=O)c2c1C,25.1µM*,-96.9*,-3.3%,0.1µM*,1.3%
O=C1c2ccccc2C(O)(Cc2ccccc2)N1CCCN1CCOCC1 (configuration not stated),-5.8%,-19.6,0.0%,-10.0%,-0.6%
Cc1ccc(O)c(-c2cc(C(=O)Nc3cccnc3)[nH]n2)c1,nt,nt,nt,3.6%,nt
CCCCNC(C(=O)Nc1ccc(Cl)c([N+](=O)[O-])c1)c1ccccc1 (configuration not stated),-3.3%,54.3,-0.5%,5.01µM*,?
CN(C)S(=O)(=O)c1ccc(NC(=O)c2cc(-c3cccs3)nc3ccccc23)cc1,?,0.2,0.0%,?,-14.9%
COc1ccccc1N1C(=O)CC(Sc2ncccc2C(=O)O)C1=O (configuration not stated),-7.6%,-100.0*,1.3%,4.8%,1.2%
CCC(C)OC(=O)C1=C(C)O[C@]23OC(N)=C(C#N)[C@]12C(=O)c1ccccc13 (some centres not stated),-22.4%,-100.0*,7.0%,?,-6.1%
CCOC(=O)CNS(=O)(=O)c1ccc(C)cc1,-2.9%,-113.4*,-2.8%,11.8%,-5.8%
NC(N)=N[C@H](CCC(=O)O)C(=O)O,nt,nt,-2.4%,nt,nt
CSCCNC(=O)c1ccc(C(C)(C)C)cc1,14.1µM*,-22.3,-1.7%,-8.6%,6.2%
CCCN1CCC(=NNC(=O)CSc2cc(C)c(Br)cc2C)CC1,14.1µM*,-22.1,1.1%,?,3.2%
COCOc1cc(OC)ccc1C(=O)/C=C/c1cccc(C(F)(F)F)c1,-4.3%,nt,nt,-4.1%,nt
Cc1ccc(/C=N/NS(=O)(=O)c2ccc([N+](=O)[O-])cc2)o1,-3.4%,-2.2,-4.0%,-3.3%,12.5%
CC(C)NC(=O)N1CCC2(CC1)CCN(C(=O)c1cccc(F)c1)CC2,-15.3%,nt,1.9%,3.1%,nt
CCN(CC)C1=CC(=O)OC12CCCCC2,35.5µM*,23.3,-2.7%,14.1µM*,-2.9%
CCN1CCN(CCCNC(=O)C2c3ccccc3C(=O)N(C)C2c2ccc(OC)cc2)CC1 (configuration not stated),-11.7%,-19.5,4.8%,2.7%,-8.9%
CN(C)c1ccnc(-c2ccccc2C(F)(F)F)n1,-3.7%,nt,-6.7%,6.5%,5.7%
